Results filed as inconclusive are left out. The source made the active and inactive calls. Calls come from the whole dose curve; as a rule, active = well fitted inhibition curve with a large enough effect; inconclusive = small, poorly fitted or top-dose-only effect; inactive = flat fitted curve, though single readings scatter.
% is set by controls: 0 for no effect and ±100 for the full control effect.

The first test can be described thus: Drug repurposing screens with cells derived from glioblastoma tumor samples (AID 1345199). Note: nearly all actives have a fitted effect of over 40% in size. The note with it: GBM patient neurospheres viability, ATP luminescence, 48 h; at 45.9 µM (top of the series); tumour line B. The method in brief: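 Primary testing used CD133+ neurospheres from four GBM patients, seven concentrations, 48 h exposure and ATP-based viability; confirmation added three slower-growing patient lines.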
In the case of `C=CC[N+]1([C@H]2C[C@H]3[C@@H]4CC[C@H]5C[C@H](O)[C@@H](N6CCOCC6)C[C@]5(C)[C@H]4CC[C@]3(C)[C@H]2OC(C)=O)CCCC1`, the activity, negative = cell killing is -3.03% (inactive).
Regarding `CC1CCC(NC(=O)N(CCCl)N=O)CC1` (stereo not given), the activity, negative = cell killing is -5.97% (inactive).
Turning to `Cc1cc2nc3c(=O)[nH]c(=O)nc-3n(C[C@H](O)[C@H](O)[C@H](O)COP(=O)(O)OP(=O)(O)OC[C@H]3O[C@@H](n4cnc5c(N)ncnc54)[C@H](O)[C@@H]3O)c2cc1C`, the activity, negative = cell killing was -13.1% (inactive).
On the same count and under the same terms, next, `CO[C@H]1O[C@@H]2O[C@@]3(C)CC[C@H]4[C@H](C)CC[C@@H]([C@H]1C)[C@@]24OO3`: -14.7% (inactive); `CC(C)(Oc1ccc(C2CCCc3ccccc32)cc1)C(=O)O` (stereo not given): -18.2% (inactive); `Cc1ccc(S(=O)(=O)NCl)cc1`: -6.22% (inactive).
On to `CCOC(=O)Cc1ccc(-c2ccccc2)cc1`, for which the activity, negative = cell killing was -6.74% (inactive).
As for `CC(C)C1=CC2=CC[C@@H]3[C@](C)(CCC[C@@]3(C)C(=O)O)[C@H]2CC1`, the activity, negative = cell killing was -3.87% (inactive).
For the compound `CC(C)CCCCCCc1ccc(O)cc1`, the activity, negative = cell killing was -21.6% (inactive).
`CCc1ccc(S(=O)(=O)O)cc1`: the activity, negative = cell killing is 3.64% (inactive).
Turning to `CCOC(=O)[C@H](CS)NCCN[C@@H](CS)C(=O)OCC`, the activity, negative = cell killing is -15.2% (inactive).
Take `O=C1c2ccccc2C(=O)C1c1ccc(F)cc1`: the activity, negative = cell killing was -20.2% (inactive).
For the compound `OCc1ccccc1`, the activity, negative = cell killing is -6.55% (inactive).
As to `O=C1N=C2SCCN2C(=O)C1Cc1ccc(Cl)cc1` (stereo not given), the activity, negative = cell killing is -17.4% (inactive).
As for `O=P(O)(O)OP(=O)(O)OP(=O)(O)O`, the activity, negative = cell killing is -10.9% (inactive).
As for `O=C(O)CCCC/C=C(\c1ccccc1)c1cccnc1`, the activity, negative = cell killing was -6.07% (inactive).
Same read-out and setting: next, `Cc1cccc(C)c1NC(=O)NC1=CCCN1C`: -5.38% (inactive); `CC(C)CN(C[C@@H](OP(=O)(O)O)[C@H](Cc1ccccc1)NC(=O)O[C@H]1CCOC1)S(=O)(=O)c1ccc(N)cc1`: -7.11% (inactive).
For `O=C(O)c1ccc(OCCn2ccnc2)cc1`, the activity, negative = cell killing is -11.4% (inactive).
The same measure, in the same setting: next, `CNC(=O)OCc1cccc(COC(=O)NC)n1`: -20.8% (inactive).
`NCCN`: the activity, negative = cell killing was -1.66% (inactive).
Take `CCC(Cc1c(I)cc(I)c(O)c1I)C(=O)O` (stereo not given): the activity, negative = cell killing was -7.21% (inactive).
For `CCCCCCCCCCCCCCCCCC(=O)OCC(C)O` (stereo not given), the activity, negative = cell killing is -18.7% (inactive).
Regarding `FC(F)(F)C(F)(F)C(F)(F)C(F)(F)C(F)(F)C(F)(F)F`, the activity, negative = cell killing is -7.96% (inactive).
For `C[C@@H]1C[C@H]2[C@@H]3C[C@H](F)C4=CC(=O)C=C[C@]4(C)[C@@]3(Cl)[C@@H](O)C[C@]2(C)[C@H]1C(=O)COC(=O)C(C)(C)C`, the activity, negative = cell killing was -18.4% (inactive).
Still for that read-out and setting: the same measure for `OCl`: -3.7% (inactive); for `C[C@H](CCC(=O)O)[C@H]1CC[C@H]2[C@@H]3[C@H](O)C[C@@H]4C[C@H](O)CC[C@]4(C)[C@H]3C[C@H](O)[C@]12C`: -1.15% (inactive).
Still for that read-out and setting: next, `CC[C@H]1OC(=O)[C@H](C)[C@@H](O[C@H]2C[C@@](C)(OC)[C@@H](O)[C@H](C)O2)C(C)[C@@H](O[C@@H]2O[C@H](C)C[C@H](N(C)C)[C@@H]2O)[C@](C)(OC)C[C@@H](C)C(=O)[C@H](C)[C@@H](O)[C@]1(C)O` (stereo not given in full): -10.3% (inactive); `NC(N)=O`: -9.26% (inactive).
For the compound `N=C(N)c1ccc(/C=C/c2ccc(C(=N)N)cc2O)cc1`, the activity, negative = cell killing was -18.3% (inactive).
For `CC(C)Cc1ccc([C@@H](C)C(=O)NS(C)(=O)=O)cc1`, the activity, negative = cell killing is -10.5% (inactive).
In the case of `CC(C)(COP(=O)(O)OP(=O)(O)OC[C@H]1O[C@@H](n2cnc3c(N)ncnc32)[C@H](O)[C@@H]1OP(=O)(O)O)C(O)C(=O)NCCC(=O)NCCS` (stereo not given in full), the activity, negative = cell killing was -4.74% (inactive).
Consider `COC(=O)c1ccccc1O`, for which the activity, negative = cell killing is -5.99% (inactive).
`CO/N=C(\C(=O)N[C@@H]1C(=O)N2C(C(=O)O)=C(CSC(=O)c3ccco3)CS[C@H]12)c1csc(N)n1`: the activity, negative = cell killing was -9.93% (inactive).
For the compound `O=C(O)C1=C(CSc2nnnn2CS(=O)(=O)O)CS[C@@H]2[C@H](NC(=O)[C@H](O)c3ccccc3)C(=O)N12`, the activity, negative = cell killing was -15.2% (inactive).
`O=[N+]([O-])O[C@@H]1CO[C@H]2[C@@H]1OC[C@@H]2O`: the activity, negative = cell killing was -16.9% (inactive).
`CCCCC`: the activity, negative = cell killing was -6.65% (inactive).

Staying with this test, now noted: GBM patient neurospheres viability, ATP luminescence, 48 h; at 45.9 µM (top of the series); tumour line D.
In the case of `C=CC[N+]1([C@H]2C[C@H]3[C@@H]4CC[C@H]5C[C@H](O)[C@@H](N6CCOCC6)C[C@]5(C)[C@H]4CC[C@]3(C)[C@H]2OC(C)=O)CCCC1`, the activity, negative = cell killing was -12.4% (inactive).
Take `CC1CCC(NC(=O)N(CCCl)N=O)CC1` (stereo not given): the activity, negative = cell killing was 0.785% (inactive).
As for `Cc1cc2nc3c(=O)[nH]c(=O)nc-3n(C[C@H](O)[C@H](O)[C@H](O)COP(=O)(O)OP(=O)(O)OC[C@H]3O[C@@H](n4cnc5c(N)ncnc54)[C@H](O)[C@@H]3O)c2cc1C`, the activity, negative = cell killing was -9.51% (inactive).
For `CO[C@H]1O[C@@H]2O[C@@]3(C)CC[C@H]4[C@H](C)CC[C@@H]([C@H]1C)[C@@]24OO3`, the activity, negative = cell killing is 1.49% (inactive).
Regarding `CC(C)(Oc1ccc(C2CCCc3ccccc32)cc1)C(=O)O` (stereo not given), the activity, negative = cell killing was -16.7% (inactive).
For `Cc1ccc(S(=O)(=O)NCl)cc1`, the activity, negative = cell killing is 7.3% (inactive).
On to `CCOC(=O)Cc1ccc(-c2ccccc2)cc1`, for which the activity, negative = cell killing is -7.57% (inactive).
The same measure, in the same setting: next, `CC(C)C1=CC2=CC[C@@H]3[C@](C)(CCC[C@@]3(C)C(=O)O)[C@H]2CC1`: 2.46% (inactive).
Turning to `CC(C)CCCCCCc1ccc(O)cc1`, the activity, negative = cell killing is -27.3% (inactive).
With `CCc1ccc(S(=O)(=O)O)cc1`, the activity, negative = cell killing is -9.65% (inactive).
`CCOC(=O)[C@H](CS)NCCN[C@@H](CS)C(=O)OCC`: the activity, negative = cell killing was -8.47% (inactive).
`O=C1c2ccccc2C(=O)C1c1ccc(F)cc1`: the activity, negative = cell killing was -13.5% (inactive).
On to `OCc1ccccc1`, for which the activity, negative = cell killing is 18% (inactive).
The same measure, in the same setting: next, `O=C1N=C2SCCN2C(=O)C1Cc1ccc(Cl)cc1` (stereo not given): -11.7% (inactive).
For `O=P(O)(O)OP(=O)(O)OP(=O)(O)O`, the activity, negative = cell killing was -30.2% (inactive).
Same read-out and setting: the same measure for `O=C(O)CCCC/C=C(\c1ccccc1)c1cccnc1`: -10.6% (inactive); for `Cc1cccc(C)c1NC(=O)NC1=CCCN1C`: -0.755% (inactive); for `CC(C)CN(C[C@@H](OP(=O)(O)O)[C@H](Cc1ccccc1)NC(=O)O[C@H]1CCOC1)S(=O)(=O)c1ccc(N)cc1`: -11.4% (inactive).
Same read-out and setting: the same measure for `O=C(O)c1ccc(OCCn2ccnc2)cc1`: -25.4% (inactive).
In the case of `CNC(=O)OCc1cccc(COC(=O)NC)n1`, the activity, negative = cell killing is 4.88% (inactive).
Take `NCCN`: the activity, negative = cell killing is -17.5% (inactive).
On the same count and under the same terms, next, `CCC(Cc1c(I)cc(I)c(O)c1I)C(=O)O` (stereo not given): -2.81% (inactive).
On to `CCCCCCCCCCCCCCCCCC(=O)OCC(C)O` (stereo not given), for which the activity, negative = cell killing was -0.865% (inactive).
Turning to `FC(F)(F)C(F)(F)C(F)(F)C(F)(F)C(F)(F)C(F)(F)F`, the activity, negative = cell killing was -23% (inactive).
Regarding `C[C@@H]1C[C@H]2[C@@H]3C[C@H](F)C4=CC(=O)C=C[C@]4(C)[C@@]3(Cl)[C@@H](O)C[C@]2(C)[C@H]1C(=O)COC(=O)C(C)(C)C`, the activity, negative = cell killing is -9.89% (inactive).
For `OCl`, the activity, negative = cell killing was -8.71% (inactive).
On the same count and under the same terms, the same measure for `C[C@H](CCC(=O)O)[C@H]1CC[C@H]2[C@@H]3[C@H](O)C[C@@H]4C[C@H](O)CC[C@]4(C)[C@H]3C[C@H](O)[C@]12C`: 1.82% (inactive); for `S=C1SCN(Cc2ccccc2)CN1Cc1ccccc1`: -15% (inactive).
For the compound `CC[C@H]1OC(=O)[C@H](C)[C@@H](O[C@H]2C[C@@](C)(OC)[C@@H](O)[C@H](C)O2)C(C)[C@@H](O[C@@H]2O[C@H](C)C[C@H](N(C)C)[C@@H]2O)[C@](C)(OC)C[C@@H](C)C(=O)[C@H](C)[C@@H](O)[C@]1(C)O` (stereo not given in full), the activity, negative = cell killing was -27.7% (inactive).
Regarding `NC(N)=O`, the activity, negative = cell killing is -11.1% (inactive).
Regarding `N=C(N)c1ccc(/C=C/c2ccc(C(=N)N)cc2O)cc1`, the activity, negative = cell killing is -9.46% (inactive).
As to `CC(C)Cc1ccc([C@@H](C)C(=O)NS(C)(=O)=O)cc1`, the activity, negative = cell killing is -14.1% (inactive).
The same measure, in the same setting: the same measure for `CC(C)(COP(=O)(O)OP(=O)(O)OC[C@H]1O[C@@H](n2cnc3c(N)ncnc32)[C@H](O)[C@@H]1OP(=O)(O)O)C(O)C(=O)NCCC(=O)NCCS` (stereo not given in full): -6.02% (inactive); for `COC(=O)c1ccccc1O`: -6.33% (inactive); for `CO/N=C(\C(=O)N[C@@H]1C(=O)N2C(C(=O)O)=C(CSC(=O)c3ccco3)CS[C@H]12)c1csc(N)n1`: -3.95% (inactive).
For `O=C(O)C1=C(CSc2nnnn2CS(=O)(=O)O)CS[C@@H]2[C@H](NC(=O)[C@H](O)c3ccccc3)C(=O)N12`, the activity, negative = cell killing is -23.3% (inactive).
For the compound `O=[N+]([O-])O[C@@H]1CO[C@H]2[C@@H]1OC[C@@H]2O`, the activity, negative = cell killing is -5.25% (inactive).
The same measure, in the same setting: the same measure for `CCCCC`: -7.88% (inactive).

(Values after PubChem BioAssay (NCATS).)
